# Assay results as given in PubChem BioAssay AID485314 (National Center for Advancing Translational Sciences (NCATS), 2010).
# Screen size: about 340,000 compounds; about 4,500 (1.3%) were called active. A call without a number means that no potency is given here. Roughly 5% stayed inconclusive and do not appear here. The sample holds actives, similar compounds and a random draw of the others, so the mix is not that of the screen. Calls come from the whole dose curve; as a rule, active = well fitted inhibition curve with a large enough effect; inconclusive = small, poorly fitted or top-dose-only effect, or another doubt; inactive = no such curve, though single readings can be large or run the other way.
# Target: DNA polymerase beta (Homo sapiens) (UniProt P06746)
# Assay: qHTS Assay for Inhibitors of DNA Polymerase Beta
# Settings: Pol beta primer extension/strand displacement, fluorescence kinetic; series mostly up to 114 µM
# In short: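 Preincubation: enzyme (10 nM) with compound, 15 min, RT. Reaction: substrate added to 50 nM final. Reads: 0 and 10 min. Analysis: normalized, Hill fit.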
# Potency is the fitted concentration of half-maximal effect.
row,Structure (SMILES),Potency
1,Cc1ccc(NC(=O)c2ccc3[nH]c(C)cc(=O)c3c2)c(C)c1,inactive
2,COc1ccc(Cn2ccnc2SCC(=O)Nc2ccc3c(c2)OCO3)cc1,inactive
3,O=C(CSc1ncc(CO)n1Cc1ccc(Cl)cc1)NCc1ccc(F)cc1,inactive
4,COc1ccc(NC(=O)CCCN2C(=O)CCn3nc(-c4cn(C)c5ccccc45)cc32)cc1OC,inactive
5,Cc1nonc1C(=O)N/N=C/c1ccc(O)cc1,inactive
6,COCCCNC(=O)c1ccc(NC(=O)c2nsc3ccccc23)cc1,inactive
7,COc1ccc(-c2cc(=O)c3c(O)cc(O[C@@H]4O[C@H](CO[C@@H]5O[C@@H](C)[C@H](O)[C@@H](O)[C@H]5O)[C@@H](O)[C@H](O)[C@H]4O)cc3o2)cc1O,25.1 µM (active)
8,COc1ccc(-c2nc3ccc(C(=O)NCc4ccc(C)cc4)cc3nc2-c2ccc(OC)cc2)cc1,inactive
9,COc1ccc(/C=N\NC(=O)c2sc(N)nc2C)cc1OC,17.8 µM (active)
10,Cc1c(CCC(=O)O)c(=O)oc2cc(OCc3ccc(Br)cc3)ccc12,inactive
11,Oc1c(C(c2ccccc2Cl)N2CCOCC2)sc2nc(-c3ccco3)nn12 (stereo not given),inactive
12,O=C(NCc1ccccc1)c1ccc2c(c1)nc1n2CCCCC1,inactive
13,CCOC(=O)c1c(NC(=O)/C=C/c2ccco2)sc(C)c1C,inactive
14,CCOC(=O)c1ccc(NC(=O)c2csc3c2CCCCC3)cc1,inactive
15,COc1ccc(-n2ccnc(NCCc3ccc(Cl)cc3)c2=O)cc1OC,inactive
16,O=C(Cc1ccc(Cl)cc1)NC1CCS(=O)(=O)C1 (stereo not given),inactive
17,CC(C)(C)OC(=O)N1CCC(c2c(C(=O)Nc3ccc4c(c3)OCO4)cnn2-c2ccccc2)CC1,inactive
18,CCCNC(=S)N1CCCC(c2nc3ccccc3[nH]2)C1 (stereo not given),inactive
19,CCc1nn(CC(=O)N2CCN(CC)CC2)c(=O)c2cccn12,inactive
20,Cc1cccc(C(=O)NCCc2nc3ccccc3n2Cc2ccccc2Cl)c1,inactive
21,CCCCNC(=O)CSc1nc2n[nH]c(C)c2c(=N)n1-c1cccc(Cl)c1C,inactive
22,CCCn1ccc2c(OCC(=O)NCc3ccc(F)cc3)cccc2c1=O,inactive

row,Structure (SMILES),Potency
1,CC(C)c1nc2oc3c(N4CCN(C)CC4)ncnc3c2c2c1CCC2,12.6 µM (active)
2,CCOc1ccc(Nc2c(S(=O)(=O)c3ccccc3)cnc3ccccc23)cc1,inactive
3,O=C(OCN1C(=O)c2ccccc2C1=O)/C(=C\c1ccco1)NC(=O)c1ccccc1,inactive
4,CCOc1ccccc1C(=O)NC1(C(F)(F)F)C(=O)Nc2c1c(=O)[nH]c(=O)n2-c1ccc(F)cc1 (stereo not given),inactive
5,CCc1ccc(NC(=O)Cn2nnc(C(=O)NCc3ccc4c(c3)OCO4)c2N)cc1,inactive
6,CCSc1ncnc2c(C#N)c3n(c12)CCCCC3,inactive
7,O=C(COC(=O)c1ccco1)NCc1ccc(Cl)cc1,inactive
8,O=C(CSC1=NCCS1)Nc1nc(-c2ccccc2)cs1,inactive
9,O=[N+]([O-])C(=c1ccc2c(c1)N1C3=C(CCCC3)CC3CCCCC31N=2)[N+](=O)[O-] (stereo not given),39.8 µM (active)
10,CC(=O)OC1=C(C(C)=O)N(Cc2ccccc2)S(=O)(=O)c2ccccc21,inactive
11,COc1ccc(S(=O)(=O)NCC(c2ccc(N(C)C)cc2)N2CCCC2)cc1 (stereo not given),inactive
12,CC(C)(C)c1ccc(C(=O)NCC(c2ccc(Cl)cc2)N2CCOCC2)cc1 (stereo not given),inactive
13,CCOc1cccc(NC(=O)CSc2ncc(-c3ccc(Cl)cc3)[nH]2)c1,inactive
14,CCOC(=O)Cc1csc(NC(=O)COc2ccc3c(C)cc(=O)oc3c2)n1,44.7 µM (active)
15,Cc1cc(/C=C2/SC(=O)N(CC(=O)N3CCCC3)C2=O)c(C)n1C,inactive
16,CCOc1ccc(-n2c(SCC(=O)NCc3ccccc3)nc3n[nH]c(C)c3c2=N)cc1,25.1 µM (active)
17,O=C(C1CCC(Cn2c(=O)c3sccc3n(Cc3ccccc3F)c2=O)CC1)N1CCCCC1 (stereo not given),inactive
18,COc1ccc(/C=C/C(=O)c2ccc(NS(=O)(=O)c3ccc(C)cc3)cc2)cc1O,inactive
19,Cc1ccc(C)c(Oc2c(C(F)(F)F)oc3c(CN4CCN(C)CC4)c(O)ccc3c2=O)c1,inactive
20,CC(C)c1ccc(Nc2nnc(SCC(=O)c3nnc(-c4ccccc4)o3)s2)cc1,39.8 µM (active)
21,C=CCOC(=O)C1=C[C@@H](c2ccccc2)C[C@@H](OCc2ccc(CO)cc2)O1,inactive
22,CCCCc1nn2c(=O)cc(COC(=O)c3cccc(NC(=O)COc4ccccc4)c3)nc2s1,inactive

row,Structure (SMILES),Potency
1,c1ccc(-c2ccc(OCCN3CCOCC3)cc2)cc1,inactive
2,Cc1ccccc1-c1nnc(SCC(=O)NCc2ccc3c(c2)OCO3)n1C,inactive
3,O=C(O)c1ccc2c(c1)C(=O)N(NC(=O)c1ccc(O)cc1)C2=O,inactive
4,Cc1ccc(-c2csc(NC(=O)Cn3[nH]c(=O)c4ccccc4c3=O)n2)cc1,inactive
5,Cc1c(NC(=O)C(C)(C)C)cccc1-c1nc2ccccc2s1,inactive
6,O=C(CSC(=S)N1CCOCC1)c1cc(Br)cc(Br)c1O,31.6 µM (active)
7,Cc1cccc(NC(=O)C2CCN(C(=O)NC3CCCCC3)CC2)c1,inactive
8,CCOc1ccc(OCC)c(NC(=O)CN(c2ccc(C)cc2)S(=O)(=O)c2c(C)n[nH]c2C)c1,inactive
9,COc1ccc(NC(=O)Cn2nnc(C(=O)NCCc3ccc(OC)c(OC)c3)c2N)cc1,inactive
10,Cc1ccc2nc(/C(C#N)=C/c3ccc(-c4ccc(C(=O)OC(C)C)cc4)o3)[nH]c2c1,28.2 µM (active)
11,CC(=O)Nc1ccc(S(=O)(=O)N2CCN(c3ccccc3)CC2)cc1,inactive
12,CCn1cc(C(=O)NCc2ccccc2)c(=O)c2cc(S(=O)(=O)N3CCCCC3)ccc21,inactive
13,Cc1ccc2cc(CN(c3ccc(C)c(C)c3)S(C)(=O)=O)c(=O)[nH]c2c1,inactive
14,O=C(NCCc1csc(-c2ccc(C(F)(F)F)cc2)n1)C(=O)Nc1ccc(F)c(Cl)c1,inactive
15,Cn1cc(S(=O)(=O)N2CCCCCC2)cc1C(=O)N1CCN(c2ccc(F)cc2)CC1,inactive
16,COc1ccc(/C=C2\SC(=S)N(CCC(=O)Nc3cccc(C(=O)O)c3)C2=O)cc1OC,70.8 µM (active)
17,Cc1ccc(C)n1C(Cc1ccccc1)C(=O)O (stereo not given),10 µM (active)
18,Cc1n[nH]c(=O)nc1N/N=C/c1cccs1,inactive
19,COc1ccccc1NC(=O)CN1C(=O)c2ccccc2Sc2ccc(C(=O)N3CCCC3)cc21,50.1 µM (active)
20,Clc1ccc(CSc2nncn3c2cc2occc23)cc1,31.6 µM (active)
21,COc1cccc(OCc2cc(/C=N/NC(=O)c3nc(Cl)c(Cl)c(N)c3Cl)ccc2OC)c1,inactive
